Our source for the inhibition values is PubChem BioAssay AID1063 (University of Pittsburgh Molecular Library Screening Center, 2008).

The whole screen tested about 200,000 compounds, of which about 18,000 (9%) were called active. For the sample, actives were picked, then their nearest neighbours and some compounds at random. Unmarked numbers belong to inactive results. No stated cut-off is given here; in the data, active means inhibition above about 50%; inactive means the rest.

This assay can be described thus: antileishmanial activity against promastigotes – primary screen (AID 1063).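 Further: promastigotes grown with compound for 44 hours at 28 °C.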 To be noted: Leishmania major promastigotes, resazurin fluorescence viability; at 10 µM; active compounds read high.
Turning to `Cn1c(-c2ccccc2)c[n+]2c1CCCCC2`, the inhibition was 0.17%.
In the case of `Cc1noc(NS(=O)(=O)c2ccc(N/C=C/C(=O)c3ccccc3)cc2)c1C`, the inhibition was -14.2%.
With `O=C(C(c1ccccc1)c1ccccc1)N1CCN(CC(O)COc2ccccc2)CC1` (stereo not given) the figure was 9.16%; with `COc1cccc(C(=O)Oc2cc(C)[nH]c(=O)c2[N+](=O)[O-])c1`, 5.78%; with `COc1ccccc1CSc1ncc(-c2ccc([N+](=O)[O-])cc2)[nH]1`, 76.4% (active).
Take `COc1cc(CC(=O)NCc2cccs2)cc(OC)c1OC`: the inhibition was -3.33%.
For `COC(=O)Cn1c(=NC(=O)c2cc(OC)c(OC)c(OC)c2)sc2cc(OC)ccc21` the value was 55.3% (active).
In the case of `COC(=O)C1C(=O)NCC1c1ccc(C)cc1` (stereo not given), the inhibition was 6.72%.
For `Cc1ccc(C(C[N+](=O)[O-])c2c(C)cc3ccccn23)cc1` (stereo not given), the inhibition was 100% (active).
With `COc1ccc(-c2csc(Nc3ccccn3)n2)cc1` the figure was 15.6%; with `C=C(C)c1cccc(C(C)(C)NC(=O)NCCN(CC)CC)c1`, 4.54%.
For the molecule `O=C(CSc1cccc2cccnc12)N/N=C/c1cccnc1`, the inhibition is 101% (active).
For the molecule `CCOC(=O)C1=C(CN2CCc3ccccc32)NC(=O)NC1c1cc(C)ccc1C` (stereo not given), the inhibition is 11.4%.
Regarding `Cc1cc(C)n2nc(SCC(N)=O)nc2n1`, the inhibition is 4.1%.
Turning to `O=C(Nc1ccccc1)Nc1ccccc1C(=O)NCc1ccco1`, the inhibition is 4.53%.
With `CCCCCCCNc1nc(Cl)nc(NCCO)n1` the figure was -8.89%; with `O=C(NCc1cccnc1)c1cccnc1Sc1ccc(Cl)cc1`, 84.6% (active); with `O=C(O)/C=C/c1ccc(OCCCF)cc1`, -5.86%.
Take `Cc1cccc(-n2c(N)c(C(=O)N3CCN(C)CC3)sc2=S)c1`: the inhibition was 9.91%.
`Cc1cc(C)nc(N/N=C/c2c(C)oc3ccccc23)n1`: the inhibition is 3.92%.
`O=C(Oc1cccc(O)c1)C1CCCCC1`: the inhibition is -0.1%.
With `Cc1cccc(NC(=S)N2CCC(O)CC2)c1C`, the inhibition was -2.49%.
For the molecule `COCc1[nH]nc2c1C(C1C=CCCC1)C(C#N)=C(N)O2` (stereo not given), the inhibition was 45.2%.
On to `COc1cccc(/C=N/NC(=O)c2cccc([N+](=O)[O-])c2)c1OS(=O)(=O)c1ccc(C)cc1`, for which the inhibition is 55.1% (active).
Regarding `CC(NC(=S)Nc1ccc(S(N)(=O)=O)cc1)c1ccc2c(c1)OCO2` (stereo not given), the inhibition is 70% (active).
Consider `O=C(CN1C(=O)C2C3CCC(C3)C2C1=O)Oc1ccc2ccccc2c1` (stereo not given), for which the inhibition was 7.23%.
In the case of `O=C(Nc1ccccc1)c1ccc2c(c1)OCO2`, the inhibition was -3.43%.
Consider `COc1ccc(OCc2cn3c(C)cc(C)nc3n2)cc1`, for which the inhibition was -3.26%.
`O=C(COc1ccccc1F)NNC(=O)c1ccc(N2CCCCC2)c([N+](=O)[O-])c1`: the inhibition is -1.27%.
As to `CN1CCN(c2ccc([N+](=O)[O-])c(Sc3nc4ccccc4[nH]3)c2)CC1`, the inhibition was 57% (active).
As to `CSc1nc2c(c(=O)[nH]1)C(c1cccc(Cl)c1Cl)CC(=O)N2` (stereo not given), the inhibition is -5.68%.
Consider `CC1CCCCN1CC(=O)NCc1ccc2c(c1)OCO2` (stereo not given), for which the inhibition was 4.4%.
For `OC(CNCC1CCCO1)Cn1c2ccc(Br)cc2c2cc(Br)ccc21` (stereo not given), the inhibition was 101% (active).
For `Cc1ccnc(N2CCCC(C(=O)Nc3cc(F)ccc3C)C2)n1` (stereo not given) the value was -1.61%.
With `O=C(Nc1ccccc1Cl)c1ccc2nsnc2c1` the figure was -3.57%; with `CCCC(O)(c1ccc(OC)cc1)C(CN(C)C)c1ccccc1` (stereo not given), -1.91%; with `Nc1c(C(=O)NCc2ccccc2)nnn1Cc1cccc(Cl)c1`, -2.28%.
Turning to `Oc1oc(-c2ccccc2Br)nc1/C=N/c1ccccn1`, the inhibition was -5.62%.
Consider `O=C(/C=C/c1ccc(Cl)c([N+](=O)[O-])c1)c1cccnc1`, for which the inhibition was 100% (active).
Regarding `COc1ccc(NC(=O)NC2CC3CCCC(C2)N3Cc2ccccc2)cc1` (stereo not given), the inhibition was 66.9% (active).
With `CCN(CC)S(=O)(=O)c1ccc(N(C)CCc2ccc(OC)c(OC)c2)nc1` the figure was 20.7%.
`COCCCNC(=S)NCCNc1nc2cc(C)c(C)cc2cc1C#N`: the inhibition was 19.8%.
Turning to `CC(C)Oc1ccc(CCc2nnc(SCC(=O)O)n2-c2ccccc2)cc1`, the inhibition was -8.77%.
On to `Cc1cc(C)cc(NC(=O)CSc2ccccc2)c1`, for which the inhibition was 1.71%.
In the case of `CCOc1ccc(NC(=O)CCS(=O)(=O)c2ccc3c(c2)CCCN3C(=O)CC)cc1`, the inhibition was 62.8% (active).
For `CCOc1ncccc1C(=O)OCC(=O)NC1CC1`, the inhibition was 4.89%.
Take `CCN(C(=O)COC(=O)c1ccc(COc2ccc3c(C)cc(=O)oc3c2)cc1)C1CCS(=O)(=O)C1` (stereo not given): the inhibition is -10.4%.
Turning to `COC(=O)C[n+]1cccc2ccccc21`, the inhibition is 28.5%.
On to `O=C(CSc1ccc(-c2ccc(F)cc2)nn1)Nc1ccc2c(c1)OCCO2`, for which the inhibition was -7%.
With `COc1cc(OC)cc(C(=O)NCC(=O)OCc2csc(-c3ccccc3)n2)c1`, the inhibition is 34.9%.
For `COc1cccc(CN(C)CC(=O)Nc2sc3c(c2C#N)CCC3)c1` the value was -4.03%.
With `Cc1cc2ccccn2c1C(=O)c1cccc(S(=O)(=O)N2CCOCC2)c1`, the inhibition was 15.2%.
As to `CN1CCN(S(=O)(=O)c2cccc(C(=O)O)c2)CC1`, the inhibition was -1.21%.
For the molecule `Cc1cccc(-n2cnc(C(=O)Nc3cccnc3)c2)n1`, the inhibition was 10.3%.
In the case of `O=C(c1ccncc1)c1ccc([N+](=O)[O-])cc1`, the inhibition is 5.83%.
For the molecule `COC(=O)C1=C(Nc2ccc(OC)cc2)C=C(C)C(C(=O)OC)C1c1ccc(C)cc1` (stereo not given), the inhibition is 24.6%.
For `CC(c1ccco1)N(C(=O)COc1ccccc1[N+](=O)[O-])c1ccccn1` (stereo not given), the inhibition is 1.39%.
As to `Cc1ccc(-c2csc3nnc(SCC(=O)NCc4ccco4)n23)cc1`, the inhibition was -1.56%.
As to `CCCCNC(=O)N1CCN(S(C)(=O)=O)CC1`, the inhibition was -0.76%.
Regarding `O=c1cc(O)c(-c2cccc(C(F)(F)F)c2)c(Cl)[nH]1`, the inhibition is 16.3%.
With `Cc1cc(C)c2nc(SCC(=O)N(C)C3CCS(=O)(=O)C3)cc(C)c2c1` (stereo not given), the inhibition was 0.72%.
With `COc1ccc(-n2cnc3cc(C(=O)NC4CCCC4)ccc32)cc1` the figure was 1.49%.
`O=C(NC(=S)N1CCN(Cc2ccccc2)CC1)c1ccccc1`: the inhibition is 14.1%.
Turning to `COc1ccc(C(=O)C2CCCN(Cc3cccn3-c3ccccn3)C2)c(C)c1` (stereo not given), the inhibition was 99.8% (active).
Turning to `Cc1ccc(-c2cn3cc([N+](=O)[O-])ccc3n2)cc1`, the inhibition is 6.77%.
For the molecule `C=CCC(CC=C)(C(N)=O)c1ccccc1`, the inhibition was 2.87%.
As for `COc1ccccc1-n1c(=S)[nH]c2c(sc(=S)n2-c2ccc(C)cc2C)c1=O`, the inhibition was -6.57%.
For the molecule `CC(C)CC(CC(C)C)=NNC(=O)c1ccc(CSc2nncn2C)cc1`, the inhibition is -4.77%.
As for `C=CCn1nc(-c2ccccc2)c2c(C)onc2c1=O`, the inhibition was 2.35%.
With `CNC(=O)c1[nH]cnc1C(=O)N[C@@H](CC(C)C)C(=O)OCc1ccccc1` the figure was 0.78%; with `CCc1ccccc1NC(=O)CN(C)C(=O)COc1ccc(C)nc1[N+](=O)[O-]`, 57.1% (active); with `CCOC(=O)c1c(C)[nH]c(C2=NNC(=NC(C)COC)SC2)c1C` (stereo not given), 8.5%.
With `CCOC(=O)c1sc(NC(=O)CSc2nc(O)c(Cc3ccccc3)c(=O)[nH]2)nc1C` the figure was -5.06%; with `COc1cccc(CNC(=O)Cc2csc(Nc3nc(=S)[nH]c4ccccc34)n2)c1`, 2.33%.
`Cc1nc([N+](=O)[O-])c(NCCCO)n1Cc1ccccc1`: the inhibition is 10.7%.
Turning to `O=S1(=O)CC/C(=N\Nc2ccc(F)cc2)c2ccsc21`, the inhibition is -11.7%.
In the case of `Cc1ccc(F)cc1NC(=O)c1ccc2c(c1)OCO2`, the inhibition is -6.66%.
Take `O=C(COc1cccc2ccccc12)Nc1cc(S(=O)(=O)N2CCOCC2)ccc1N1CCOCC1`: the inhibition is 61.2% (active).
`O=C(NC1(C(F)(F)F)NC(=O)N(C2CCCCC2)C1=O)c1ccco1` (stereo not given): the inhibition is -0.8%.
With `COCCn1c(C)cc(C(=O)CSc2nc3ccccc3c(=O)n2C(C)COC)c1C` (stereo not given) the figure was 15.4%; with `CCc1cccc(NC(=O)CCNS(=O)(=O)c2cccc3nonc23)c1`, -7.76%; with `Cc1cccc(C(=O)OCC(=O)NCC(C)C)c1O`, -1.6%.
Turning to `N#CC1=C(N)Oc2c(sc3ccccc23)C1c1ccco1` (stereo not given), the inhibition is 9.33%.
Take `O=C(CCc1ccc(S(=O)(=O)NC2CCCCC2)cc1)NCc1ccccc1`: the inhibition was 43.9%.
On to `COCCn1c(-c2ccc(OC)c(OC)c2)nc2ccccc21`, for which the inhibition is 11.3%.
In the case of `O=C(Nc1ccc2ccccc2c1)/C(=C\c1ccc2c(c1)OCO2)NC(=O)c1ccco1`, the inhibition is 1.7%.
In the case of `Cc1sc(NC(=S)NC(=O)c2cccs2)nc1-c1ccc(CC(C)C)cc1`, the inhibition is -14.6%.
For `CN(C)Cc1ccccc1C1(O)c2ccccc2CSc2ccccc21` (stereo not given) the value was 77.4% (active); for `COc1cccc(/C=C/C(=O)Nc2ccc3c(c2)OCCO3)c1`, 13.7%.
Regarding `CN(C)S(=O)(=O)c1cc(NC(=O)CN2C(=O)NC3(CCCc4ccccc43)C2=O)ccc1Cl` (stereo not given), the inhibition is 57.4% (active).
On to `O=C(NCc1ccc(F)cc1)C(c1ccccc1)N(C(=O)c1csnn1)C1CC1` (stereo not given), for which the inhibition is -1.88%.
For `Cn1cnnc1SCc1nnc(-c2ccccc2Br)o1` the value was -7.2%; for `CCOC(=O)c1oc2ccccc2c1NC(=O)c1cccs1`, -2.52%; for `COc1ccc(Cn2c(-c3ccc(Cl)cc3)c[n+]3ccccc23)cc1`, 99.2% (active).
Turning to `CCCCCOc1ccc(CSC2=NCCN2)cc1[N+](=O)[O-]`, the inhibition is 88.3% (active).
